These results are taken from paper PMC7826789 (International Journal of Molecular Sciences, 2021).
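Note: KINOMEscan scanMAX binding as percent activity remaining versus control; lower means stronger binding.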

This test deals with FLT1. The note with it: Compound Concentration (nM):1000.
On to `CN(C)CCNC(=O)Nc1ccc(N(C)c2ccnc(Nc3ccc(CS(C)(=O)=O)cc3)n2)cc1.Cl` [GW830900A], for which the “Percent Control” value is given as 61%.

Regarding `C/C(Nc1ccc(S(N)(=O)=O)cc1)=C1/C(=O)Nc2ccccc21` [GW335962X], the “Percent Control” value is listed as 100%.

In the case of `Cc1cc(O)cc(C)c1/C=C/c1cncc(C(N)=O)c1` [GW435821X], the “Percent Control” value is recorded as 100%.

Take `COc1cc(C)c(N(C)C(=O)CN(C)C)cc1Nc1nc(Nc2cccc(F)c2C(N)=O)c2cc[nH]c2n1` [GSK2219385]: the “Percent Control” value is listed as 96%.

As for `COC(=O)Nc1nc2ccc(Oc3ccc(NC(=O)Nc4cc(C(F)(F)F)ccc4F)cc3)cc2s1.Cl` [GW693917A], the “Percent Control” value is on record as 3%.

Turning to `NS(=O)(=O)c1ccc(Nc2ncc(-c3ccccc3)o2)cc1` [GW572399X], the “Percent Control” value is 100%.

For `CN(C)c1cc2c(Nc3ccc4c(cnn4Cc4ccccc4)c3)ncnc2cn1` [GW282974X], the “Percent Control” value was found to be 94%.

`CCc1ccc(Oc2nccc(-c3c(-c4ccc(F)cc4)ncn3C3CCNCC3)n2)cc1` [SB-242719]: the “Percent Control” value was found to be 100%.

As for `Nc1ncnc2occ(-c3ccc(NC(=O)Nc4cc(C(F)(F)F)ccc4F)cc3)c12` [GW770249X], the “Percent Control” value came to 2.9%.

On to `CN1CCN(C(=O)c2ccc(NC(=O)Nc3ccc(N(C)c4ccnc(Nc5ccc(CS(C)(=O)=O)cc5)n4)cc3)cc2)CC1.Cl` [GW830263A], for which the “Percent Control” value worked out at 0.4%.

Take `COc1cc2ncn(-c3cc(O[C@H](C)c4ccccc4Cl)c(C(N)=O)s3)c2cc1OC` [GSK237701A]: the “Percent Control” value turned out to be 69%.

With `COc1ccc(COc2ccc(Cc3cnc(N)nc3N)cc2OC)cc1` [GW632580X], the “Percent Control” value was determined as 98%.

On to `CCn1c(-c2nonc2N)nc2c(C#CC(C)(C)O)nc(OCCNC)cc21.Cl` [GSK949675], for which the “Percent Control” value was 100%.

Regarding `COc1cc(/C=N/Nc2ncnc3[nH]ncc23)ccc1O` [GW578748X], the “Percent Control” value was 89%.

`COc1cc(N2CCN(C(C)C)CC2)ccc1Nc1nc(Nc2ccc(F)cc2C(=O)NC[C@@H](O)CO)c2cc[nH]c2n1` [GSK1392956A]: the “Percent Control” value is 94%.

Take `Cl.c1ccc(Cc2nc3ccc(Nc4ncnc5ccccc45)cc3[nH]2)cc1` [GR269666A]: the “Percent Control” value came to 100%.

Turning to `C[C@@H](Oc1cc(-n2cnc3ccc(OC4CCN(C)CC4)cc32)sc1C(N)=O)c1ccccc1Cl` [GSK579289A], the “Percent Control” value came out at 75%.

On to `CC1=C(C(=O)Nc2ccc3[nH]ncc3c2)C(c2ccc(Cl)c(Cl)c2)CC(=O)N1` (stereo not drawn) [GSK299115A], for which the “Percent Control” value is reported as 100%.

As to `COc1cccc(-n2ncc3c(N/N=C/c4ccncc4)ncnc32)c1` [GW784752X], the “Percent Control” value is recorded as 100%.

With `COc1cc2ncnc(Nc3ccc4c(cnn4Cc4ccccc4)c3)c2cc1OC.Cl` [GW282449A], the “Percent Control” value came out at 100%.

Regarding `Cl.O=C(Nc1ccc(Oc2ccc3[nH]c(NC(=O)c4ccco4)nc3c2)cc1)Nc1cc(C(F)(F)F)ccc1F` [GW683134A], the “Percent Control” value came out at 3.2%.

In the case of `CC(C)COC(=O)c1ccc2c(c1)/C(=C/Nc1ccc(S(N)(=O)=O)cc1)C(=O)N2` [GW416981X], the “Percent Control” value is reported as 83%.

Turning to `COc1ccc2[nH]c3c4[nH]c5ccc(OC)cc5c4c4c(c3c2c1)C(=O)NC4=O` [GW296115X], the “Percent Control” value is on record as 79%.

Turning to `COc1ccc2c(-c3ccnc(Nc4cccc(OC(F)(F)F)c4)n3)cnn2n1` [GW810372X], the “Percent Control” value is 73%.

For the molecule `COc1ccc2cc(-c3c(-c4ccncc4)nc(-c4ccc(S(C)(=O)=O)cc4C)n3C)ccc2c1` [SB-633825], the “Percent Control” value is on record as 100%.

Regarding `O=C1Nc2ccc(C(=O)c3ccco3)cc2C1=Cc1cc(Cl)c(O)c(Cl)c1` [GW406108X], the “Percent Control” value stood at 57%.

As for `CCS(=O)(=O)c1ccc(OC)c(Nc2ncc(-c3cccc(F)c3)o2)c1` [GW621970X], the “Percent Control” value was 45%.

In the case of `CC1=C(C(=O)Nc2ccc3[nH]ncc3c2)C(c2ccc3ccccc3c2)CC(=O)N1` (stereo not drawn) [GSK270822A], the “Percent Control” value was determined as 89%.

As for `COc1cc(C=NNc2ncnc3c2cnn3-c2ccccc2)ccc1O` [GW513184X], the “Percent Control” value is listed as 100%.

For `Cl.O=C(O[C@H]1CN[C@H](C#Cc2cc3ncnc(Nc4ccc5c(cnn5Cc5ccccc5)c4)c3s2)C1)N1CCOCC1` [GSK200398A], the “Percent Control” value was 99%.

Consider `O=C(Nc1n[nH]c2nc(-c3ccc(O)cc3)c(Br)cc12)C1CC1` [SB-725317], for which the “Percent Control” value was 89%.

Take `Cl.O=C(Nc1ccc(Oc2ccc3[nH]c(NC(=O)c4ccccc4)nc3c2)cc1)Nc1cc(C(F)(F)F)ccc1F` [GW709042A]: the “Percent Control” value was found to be 5.1%.

As to `CCS(=O)(=O)c1ccc(OC)c(Nc2ncc(-c3cccc(OC)c3)o2)c1` [GW580509X], the “Percent Control” value is 54%.
